# Laboratory results from PubChem BioAssay (EPA / NIEHS).
# “And” between values parts separate entries of the source, which are not always exact repeats. Identical values can stand only once. The source holds several records for some structures; these can differ, active in one and inactive in another. The source made the active and inactive calls. The calls were made as follows: active = hit-call score of the fitted dose curve at least 0.9, where 1 is the maximum; inactive = score below 0.9.
# Read-out: Plasminogen activator inhibitor-1 (PAI1), SERPINE1 (gene 5054)
# Assay: BSK_MyoF_PAI1: BioMAP Diversity Plus: MyoF Assay for Plasminogen activator inhibitor-1 (PAI1) Biomarker Activity (AID 2284256);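 as to outcome: PAI-1 protein level measured by ELISA in fibroblast cultures; PAI-1 read 24 h after compound addition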
# Details: primary human lung fibroblasts
# Method: (§1) BSK_MyoF is a cell-based, multiplexed-readout assay that uses lung fibroblasts, […], with measurements taken at 24 hours after chemical dosing in a microplate: 96-well plate.BSK_MyoF_PAI1 is an assay component measured in the BSK_MyoF assay. It measures PAI-1 antibody related to regulation of gene expression using ELISA technology.Data from the assay component BSK_MyoF_PAI1 was analyzed at the endpoint, BSK_MyoF_PAI1, in the positive analysis fitting direction relative to DMSO as the negative control and baseline of activity. Using a type of binding reporter, gain or loss-of-signal activity can be used to understand protein changes. To generalize the intended target to other relatable targets, this assay endpoint is annotated to the 'cytokine' intended target family, where the subfamily is 'plasmogen activator inhibitor'.
# (§2) The levels of cell surface (or secreted, indicated by the prefix "s") biomarker endpoints were measured by ELISA. Overt cytotoxicity to cells in confluent adherent cultures (all systems other than the BT system) was assessed by measuring total protein levels using sulforhodamine B (SRB) staining in parallel cultures at the time of biomarker measurements, indicated as SRB endpoints. For proliferation assays for adherent cell types, individual cell types are cultured at sub-confluence and relative cell numbers quantified by SRB staining at time points optimized for each system (48 h: 3C and CASM3C systems; 72 h: BT and HDF3CGF systems; 96 h: SAg system). SRB was performed by staining cells with 0.1% SRB after fixation with 10% TCA and reading wells at 560 nm.Viability and proliferation of PBMC (T cells) was quantified by Alamar Blue reduction for the SAg and BT systems. For PBMC viability (referred to as PBMC Cytotoxicity within the assay endpoint names), cells were plated (75,000/well in a 96-well plate) and then chemical samples added for 1 h before addition of activators, SEB and TSST-1 (20 ng/mL final concentration each). Cells were incubated for 90 h. Then, Alamar Blue (20 uL/well) (Invitrogen, Cat DAL1100) was added for 6 h, and the plates were read with a fluorescence microplate reader at 546/580 nm (excitation/emission). For PBMC proliferation, cells were plated and activated as above but incubated for only 16 h prior to addition of Alamar Blue. Plates were read after 6 h.
Structure (SMILES),AC50,outcome
O=C(O)C(F)(F)C(F)(F)C(F)(F)C(F)(F)C(F)(F)C(F)(F)C(F)(F)C(F)(F)C(F)(F)F,46.7 µM (active) and 54.8 µM (active),–
O=S(=O)(O)C(F)(F)C(F)(F)C(F)(F)C(F)(F)C(F)(F)C(F)(F)F,–,inactive
O=S(=O)(O)C(F)(F)C(F)(F)C(F)(F)C(F)(F)F,–,inactive
NS(=O)(=O)C(F)(F)C(F)(F)C(F)(F)C(F)(F)C(F)(F)C(F)(F)C(F)(F)C(F)(F)F,46.3 µM (active) and 55.1 µM (active),–
Oc1c(Cl)c(Cl)c(Cl)c(Cl)c1Cl,7.45 µM (active),–
O=C(O)C(F)(F)C(F)(F)C(F)(F)C(F)(F)C(F)(F)F,–,inactive
O=C(O)C(F)(F)C(F)(F)C(F)(F)C(F)(F)C(F)(F)C(F)(F)C(F)(F)C(F)(F)F,–,inactive
Sc1ccccc1,–,inactive

# Read-out: CD69, CD69 (gene 969)
# Assay: BSK_IMphg_CD69: BioMAP Diversity Plus: IMphg Assay for CD69 Biomarker Activity (AID 2284257)
# Details: primary human endothelial cells with macrophages
# Procedure, shortened: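 Readout is ELISA for CD69 in primary human venular endothelial cell/macrophage co-culture, taken at 24 h post-dosing. SRB staining of parallel cultures gauged overt cytotoxicity; signal increase versus DMSO defined activity.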
Structure (SMILES),AC50,outcome
O=C(O)C(F)(F)C(F)(F)C(F)(F)C(F)(F)C(F)(F)C(F)(F)C(F)(F)C(F)(F)C(F)(F)F,45.3 µM (active) and 42 µM (active),–
O=S(=O)(O)C(F)(F)C(F)(F)C(F)(F)C(F)(F)C(F)(F)C(F)(F)F,–,inactive
O=S(=O)(O)C(F)(F)C(F)(F)C(F)(F)C(F)(F)F,–,inactive
NS(=O)(=O)C(F)(F)C(F)(F)C(F)(F)C(F)(F)C(F)(F)C(F)(F)C(F)(F)C(F)(F)F,10 µM (active),inactive
O=C(O)C(F)(F)C(F)(F)C(F)(F)C(F)(F)C(F)(F)F,–,inactive
O=C(O)C(F)(F)C(F)(F)C(F)(F)C(F)(F)C(F)(F)C(F)(F)C(F)(F)C(F)(F)F,49.9 µM (active) and 48.7 µM (active),–

# Read-out: Eotaxin 3, CCL26 (gene 10344)
# Assay: BSK_BF4T_Eotaxin3: BioMAP Diversity Plus: BF4T Assay for Eotaxin 3 Biomarker Activity (AID 2284258)
# Details: primary human bronchial epithelial cells with fibroblasts
# Method: BSK_BF4T is a cell-based, multiplexed-readout assay that uses bronchial epithelial cells and dermal fibroblasts, a human vascular primary cell, with measurements taken at 24 hours after chemical dosing in a microplate: 96-well plate.BSK_BF4T_Eotaxin3 is an assay component measured in the BSK_BF4T assay. It measures Eotaxin-3 antibody related to regulation of gene expression using ELISA technology.Data from the assay component BSK_BF4T_Eotaxin3 was analyzed at the endpoint, BSK_BF4T_Eotaxin3, in the positive analysis fitting direction relative to DMSO as the negative control and baseline of activity. Using a type of binding reporter, gain or loss-of-signal activity can be used to understand protein changes. To generalize the intended target to other relatable targets, this assay endpoint is annotated to the 'cytokine' intended target family, where the subfamily is 'chemotactic factor'.
# as §2
Structure (SMILES),AC50,outcome
O=C(O)C(F)(F)C(F)(F)C(F)(F)C(F)(F)C(F)(F)C(F)(F)C(F)(F)C(F)(F)C(F)(F)F,9.59 µM (active) and 12.1 µM (active),–
O=S(=O)(O)C(F)(F)C(F)(F)C(F)(F)C(F)(F)C(F)(F)C(F)(F)F,–,inactive
O=S(=O)(O)C(F)(F)C(F)(F)C(F)(F)C(F)(F)F,–,inactive
NS(=O)(=O)C(F)(F)C(F)(F)C(F)(F)C(F)(F)C(F)(F)C(F)(F)C(F)(F)C(F)(F)F,20.4 µM (active) and 12.6 µM (active),–
O=C(O)C(F)(F)C(F)(F)C(F)(F)C(F)(F)C(F)(F)F,–,inactive
O=C(O)C(F)(F)C(F)(F)C(F)(F)C(F)(F)C(F)(F)C(F)(F)C(F)(F)C(F)(F)F,17 µM (active) and 15.5 µM (active),–

# Read-out: Monocyte Chemoattractant Protein-1 (MCP1), CCL2 (gene 6347)
# Assay: BSK_BF4T_MCP1: BioMAP Diversity Plus: BF4T Assay for Monocyte Chemoattractant Protein-1 (MCP1) Biomarker Activity (AID 2284259)
# Details: primary human bronchial epithelial cells with fibroblasts
# Procedure, shortened: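 MCP-1 ELISA readout taken 24 h after dosing in the BF4T system (bronchial epithelial cells plus dermal fibroblasts). Parallel SRB total-protein staining flagged cytotoxicity; DMSO served as baseline, positive fitting direction.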
Structure (SMILES),AC50,outcome
O=C(O)C(F)(F)C(F)(F)C(F)(F)C(F)(F)C(F)(F)C(F)(F)C(F)(F)C(F)(F)C(F)(F)F,9.32 µM (active) and 8.22 µM (active),–
O=S(=O)(O)C(F)(F)C(F)(F)C(F)(F)C(F)(F)C(F)(F)C(F)(F)F,–,inactive
O=S(=O)(O)C(F)(F)C(F)(F)C(F)(F)C(F)(F)F,–,inactive
NS(=O)(=O)C(F)(F)C(F)(F)C(F)(F)C(F)(F)C(F)(F)C(F)(F)C(F)(F)C(F)(F)F,47.9 µM (active) and 42 µM (active),–
O=C(O)C(F)(F)C(F)(F)C(F)(F)C(F)(F)C(F)(F)F,–,inactive
O=C(O)C(F)(F)C(F)(F)C(F)(F)C(F)(F)C(F)(F)C(F)(F)C(F)(F)C(F)(F)F,21.7 µM (active) and 34.2 µM (active),–

# Read-out: Intercellular Adhesion Molecule 1 (ICAM1), ICAM1 (gene 3383)
# Assay: BSK_BF4T_ICAM1: BioMAP Diversity Plus: BF4T Assay for Intercellular Adhesion Molecule 1 (ICAM1) Biomarker Activity (AID 2284260)
# Details: primary human bronchial epithelial cells with fibroblasts
# Procedure, shortened: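 ICAM-1 levels measured by ELISA after 24 h chemical treatment of bronchial epithelial cell/dermal fibroblast co-cultures, read against DMSO baseline. Overt cytotoxicity checked in parallel cultures by sulforhodamine B staining.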
Structure (SMILES),AC50,outcome
O=C(O)C(F)(F)C(F)(F)C(F)(F)C(F)(F)C(F)(F)C(F)(F)C(F)(F)C(F)(F)C(F)(F)F,11.6 µM (active) and 14.5 µM (active),–
O=S(=O)(O)C(F)(F)C(F)(F)C(F)(F)C(F)(F)C(F)(F)C(F)(F)F,–,inactive
O=S(=O)(O)C(F)(F)C(F)(F)C(F)(F)C(F)(F)F,–,inactive
NS(=O)(=O)C(F)(F)C(F)(F)C(F)(F)C(F)(F)C(F)(F)C(F)(F)C(F)(F)C(F)(F)F,47.2 µM (active) and 36 µM (active),–
O=C(O)C(F)(F)C(F)(F)C(F)(F)C(F)(F)C(F)(F)F,–,inactive
O=C(O)C(F)(F)C(F)(F)C(F)(F)C(F)(F)C(F)(F)C(F)(F)C(F)(F)C(F)(F)F,22.2 µM (active) and 38.1 µM (active),–

# Read-out: Interleukin-8 (IL8), CXCL8 (gene 3576)
# Assay: BSK_MyoF_IL8: BioMAP Diversity Plus: MyoF Assay for Interleukin-8 (IL8) Biomarker Activity (AID 2284261)
# Details: primary human lung fibroblasts
# Method: as §1, with “plate.BSK_MyoF_IL8” for “plate.BSK_MyoF_PAI1”, “IL-8” for “PAI-1”, “BSK_MyoF_IL8” for “BSK_MyoF_PAI1”, “BSK_MyoF_IL8,” for “BSK_MyoF_PAI1,”, “'interleukins'.” for “'plasmogen activator inhibitor'.”
# as §2
Structure (SMILES),AC50,outcome
O=C(O)C(F)(F)C(F)(F)C(F)(F)C(F)(F)C(F)(F)C(F)(F)C(F)(F)C(F)(F)C(F)(F)F,54.6 µM (active),inactive
O=S(=O)(O)C(F)(F)C(F)(F)C(F)(F)C(F)(F)C(F)(F)C(F)(F)F,–,inactive
O=S(=O)(O)C(F)(F)C(F)(F)C(F)(F)C(F)(F)F,–,inactive
NS(=O)(=O)C(F)(F)C(F)(F)C(F)(F)C(F)(F)C(F)(F)C(F)(F)C(F)(F)C(F)(F)F,53 µM (active) and 50.7 µM (active),–
Oc1c(Cl)c(Cl)c(Cl)c(Cl)c1Cl,0.595 µM (active),–
O=C(O)C(F)(F)C(F)(F)C(F)(F)C(F)(F)C(F)(F)F,–,inactive
O=C(O)C(F)(F)C(F)(F)C(F)(F)C(F)(F)C(F)(F)C(F)(F)C(F)(F)C(F)(F)F,–,inactive
Sc1ccccc1,–,inactive
